In the library only some 18% were active in any assay of this set; here they are far more common.
IL-1B inflam inh: inhibitors of inflammasome signaling (IL-1 beta secretion); THP-1 LPS/ATP IL-1B secretion, AlphaLISA, 16 h; stronger effect = lower value; activity change, % at 57.5 µM; 4.7% of 360,000 active; in the data active = activity change below about -50%; inconclusive = mostly about -30% to -49%
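THP-1 cells pretreated 1 hr with compounds (up to 57.5 uM final), then stimulated with LPS (250 ng/mL final) plus ATP (1.25 mM final); secreted IL-1B measured by AlphaLISA after 16 hr, decreased signal indicating inhibition.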
DT40 TDP1 no CPT: qHTS for Inhibitors of human tyrosyl-DNA phosphodiesterase 1 (TDP1): qHTS in cells in absence of CPT. Potency, µM (doses to about 46.2 µM), inactives show at the highest dose activity change, negative = growth inhibition, hits mostly inhibitors. DT40 Tdp1-/- hTDP1 cells, no CPT, ATP luminescence, 48 h. 15% of 420,000 active; note: potency is the fitted concentration of half-maximal effect; nearly all actives have a fitted effect of over 55% in size
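A cellular qHTS used chicken DT40 cells lacking endogenous Tdp1 but carrying stably transfected human TDP1. Compounds were applied without camptothecin, and cell growth kinetics were judged by ATP-dependent luminescence after ≥48 hr.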
TDP1 cell CPT: growth inhibition of DT40 Tdp1-/-;hTDP1 cells with camptothecin (screen for TDP1 inhibitors). chicken DT40 Tdp1-/-;hTDP1 cells + 20 nM CPT, ATP luminescence, 48 h. Potency, µM (series often up to 46.2 µM), for the others: top-dose activity change, negative = growth inhibition, most hits filed as inhibitors. 12% of 420,000 active. AID 686979; note: potency is the fitted concentration of half-maximal effect; nearly all actives have a fitted effect of over 55% in size
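Cell growth measured by CellTiter-Glo luminescence after a minimum 48 h, 37 C compound exposure with 20 nM CPT in Tdp1-knockout DT40 cells stably expressing hTDP1, seeded 400/well; qHTS titration format.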
Six1-Eya2 blk: inhibitors of human Six1/Eya2 interaction | Q15475+O00167 | AlphaScreen GST-Six1/His-Eya2 binding, biochemical; stronger effect = lower value | activity change, % (concentration not given with the values) | 0.56% of 360,000 active | AID 651725; in the data active = activity change below about -65%; inconclusive = mostly about -30% to -63%
Target sequence (O00167 whole entry, looked up): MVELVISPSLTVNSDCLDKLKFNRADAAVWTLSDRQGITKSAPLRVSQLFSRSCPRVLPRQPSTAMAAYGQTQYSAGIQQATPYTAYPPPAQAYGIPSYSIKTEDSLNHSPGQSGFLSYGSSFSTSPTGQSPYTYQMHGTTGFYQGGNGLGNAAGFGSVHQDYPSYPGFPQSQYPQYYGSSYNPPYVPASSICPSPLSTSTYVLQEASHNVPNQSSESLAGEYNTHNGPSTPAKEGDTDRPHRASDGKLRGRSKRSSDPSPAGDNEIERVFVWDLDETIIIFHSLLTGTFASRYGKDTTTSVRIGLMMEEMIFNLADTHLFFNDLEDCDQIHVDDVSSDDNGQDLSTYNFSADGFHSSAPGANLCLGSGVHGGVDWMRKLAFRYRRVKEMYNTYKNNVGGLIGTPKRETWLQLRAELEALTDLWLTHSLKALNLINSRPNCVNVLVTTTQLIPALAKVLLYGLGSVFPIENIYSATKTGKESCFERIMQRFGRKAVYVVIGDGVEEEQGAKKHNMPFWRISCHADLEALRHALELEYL
Target sequence (Q15475 whole entry, looked up): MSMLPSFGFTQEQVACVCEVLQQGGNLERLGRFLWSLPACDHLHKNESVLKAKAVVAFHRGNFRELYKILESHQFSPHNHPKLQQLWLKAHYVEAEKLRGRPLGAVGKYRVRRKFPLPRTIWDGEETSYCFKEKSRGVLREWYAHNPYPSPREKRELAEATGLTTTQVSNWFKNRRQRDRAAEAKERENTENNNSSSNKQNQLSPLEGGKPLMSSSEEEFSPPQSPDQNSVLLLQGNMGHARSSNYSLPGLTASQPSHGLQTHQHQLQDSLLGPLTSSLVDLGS
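Six1/Eya2 binding was read as AlphaScreen signal after compounds were pinned into GST-Six1 plus His-tagged Eya2 (5X stock 250/500 nM) in pH 8.0 Tris/NaCl/TCEP buffer, beads added, then incubated 1 h, 37 C, dark.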
CtBP-E1A inh: CtBP/E1A binding inhibition | AlphaScreen GST-E1A/His-CtBP binding, 1536-well; stronger effect = lower value | activity change, % (no concentration beside the values) | 0.49% of 340,000 active; in the data active = activity change below about -65%; inconclusive = mostly about -30% to -63%
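AlphaScreen with 125 nM GST-E1A and 125 nM His-CtBP (5X stocks) in Tris pH 8.0, 300 mM NaCl, BSA, Tween 20, TCEP. Compounds preincubated 2 h at 37 deg C, then glutathione donor/nickel acceptor beads added for 1 h at 37 deg C in dark.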
TDP1 inh: inhibitors of human tyrosyl-DNA phosphodiesterase TDP1; Q9NUW8; recombinant TDP1, AlphaScreen DNA substrate cleavage; Potency, µM (highest dose often 130 µM), for inactives: at the highest dose activity change, negative = inhibition, usual class: inhibitors; 0.28% of 350,000 active; AID 485290; note: potency is the fitted concentration of half-maximal effect; nearly all actives have a fitted effect of over 40% in size
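Signal: AlphaScreen proximity between streptavidin donor and anti-FITC acceptor beads on intact substrate. Reaction: Tdp1 1 nM, substrate 15 nM final, 5 min RT after 15 min compound preincubation.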
* = called active by the depositor; ? = inconclusive; / = no result shown; ! = not active in a repeat; [ ] = another dose, or the depositor's remark. Unless noted, calls come from the whole dose curve; as a rule, active = well fitted curve in the direction sought with a large enough effect; inconclusive = small, poorly fitted or top-dose-only effect, or another doubt; inactive = no such curve, though single readings can be large; an effect the other way counts as inactive or inconclusive. % is set by controls: 0 for no effect and ±100 for the full control effect.

SMILES | IL-1B inflam inh | DT40 TDP1 no CPT | TDP1 cell CPT | Six1-Eya2 blk | CtBP-E1A inh | TDP1 inh
COP(=O)(NC(C)=O)SC (centres undefined) | -2 | -12% | -11% | 0 | 3 | /
Cc1ccnc(NC(=O)CCCc2ccc(N(CCCl)CCCl)cc2)n1 | 3 | 0.58µM* | 0.23µM* | -8 | -2 | /
C=C(Cl)CSC(=S)N(CC)CC | 6 | 3.3µM* | 5.2µM* | 8 | 6 | -16%
CC(NCc1ccccc1Cl)C(O)c1ccccc1 (centres undefined) | -11 | -15% | -26% | 0 | -4 | 6%
NC(=O)c1ccsc1NC(=O)COC(=O)Cc1ccccc1 | 19 | ? | -6% | 5 | / | 3%
Cc1cccc(C)c1NC(=O)CN(C)CC(=O)Nc1ccc(C#N)c(Cl)c1 | 0 | 13µM* | 18µM* | 19 | 0 | 3%
CCC(=O)OC1(c2ccccc2)CCN(C)CC1C (centres undefined) | -2 | -11% | ? | 1 | -5 | -1%
CCCCOc1nc2ccccc2c(=O)n1-c1ccccc1 | 11 | ? | ? | 3 | 5 | 6%
CCCCCN1C(=O)c2ccccc2[C@@]2(C(=O)OCC)Cc3cc(OC)ccc3[C@@H]12 | / | 4.6µM* | 7.3µM* | -4 | 1 | /
COc1cccc(CNCCc2c[nH]c3ccccc23)c1 | -78* | ? | ? | -16 | -8 | /
NC(=S)Nc1ccccc1 | / | / | / | / | / | 3%
Cc1cc(O)c2c(c1)C(=O)C13C(=C2O)C(=O)[C@H]2[C@@H](O)[C@@H]1[C@H]1[C@H](O)[C@@H]3C(=O)C3=C(O)c4c(O)cc(C)cc4C(=O)C312 (some centres undefined) | 27 | 1.2µM* | 0.65µM* | -23 | -19 | /
COC(=O)Cn1cc(/C=C2\C(=O)NC(=O)N(c3ccc(OC)cc3)C2=O)c2ccccc21 | ? | 2.3µM* | ? | 4 | 1 | /
C=CCn1c(O)c(C(C)=Nc2ccc(N(CC)CC)cc2)c(=O)[nH]c1=O | 39 | 9.2µM* | 21µM* | -12 | -13 | -3%
Cc1ccc(-n2c(C)nc3cc(Cl)ccc3c2=O)nc1 | 16 | 13% | -6% | -3 | -23 | /
CCCCn1c(O)c(/C=C2/C=CC=N2)c(=O)[nH]c1=O | -10 | 4.1µM* | 18µM* | -6 | 3 | 1%
c1ccc(C[n+]2ccccc2)cc1 | 0 | 16µM* | ? | 6 | -11 | -1%
COc1ccc(Cn2c(O)c(/C=N/NC(=O)c3ccccc3O)c(=O)[nH]c2=O)cc1 | -23 | -1% | 13% | -87* | -72* | 3%
COCCCNC(=O)Cn1cc(/C=C2\C(=O)NC(=O)N(c3ccccc3F)C2=O)c2ccccc21 | -82* | ? | ? | 5 | 4 | /
CN(C)c1cc[n+](CC(O)C[n+]2ccc(N(C)C)cc2)cc1 | 5 | -7% | -7% | 0 | 2 | -1%
O=C(c1c[nH]cc1-c1ccccc1)c1cccc2ccccc12 | -15 | 15µM* | 18µM* | ? | -29 | 10%
C=COC(C)=O | / | / | / | / | / | 9%
C=C1C2[C@H](OC(C)=O)[C@@H]3CC(=O)[C@]4(C)OC[C@@]3(C)[C@@]4(O)[C@@H](OC(C)=O)[C@H](OC(C)=O)[C@@]2(COC(=O)c2ccccc2)[C@@H](OC(C)=O)C[C@@H]1O (some centres undefined) | 18 | ? | ? | -2 | 4 | /
Cc1cccc(N=Cc2c(O)n(C)c(=O)n(C)c2=O)c1 | -10 | 4% | 20% | -11 | -1 | /
Cn1c(C(=O)N2CCN(c3nc4ccccc4s3)CC2)cc2sccc21 | -12 | ? | 23µM* | -6 | 4 | 2%
SMILES | IL-1B inflam inh | DT40 TDP1 no CPT | TDP1 cell CPT | Six1-Eya2 blk | CtBP-E1A inh | TDP1 inh
O=c1c2ccccc2nc(-c2ccccc2)n1-c1nccs1 | 14 | ? | 16% | -19 | 15 | 4%
C[C@@H]1O[C@@H](O[C@H]2C[C@@H](O)[C@]3(CO)[C@H]4[C@H](O)C[C@]5(C)[C@@H](C6COC(=O)C6)CC[C@]5(O)[C@@H]4CC[C@]3(O)C2)[C@H](O)[C@H](O)[C@H]1O (some centres undefined) | 0 | ? | -9% | 11 | 0 | -5%
Cc1ccc(Cn2nnnc2CN2CCC(n3nnc4cc(C(F)(F)F)ccc43)CC2)cc1 | ? | 21µM* | ? | 6 | -2 | 5%
Nc1ccc(Oc2ccc(N)cc2)cc1 | / | / | / | / | / | 19%
CCOP(=O)(OCC)c1ccc(OP(=O)(c2cccc([N+](=O)[O-])c2)c2cccc([N+](=O)[O-])c2)cc1 | 14 | -9% | 1% | -9 | -8 | 2%
O=C1NC(=O)[C@]2(Cc3ccccc3N3CCN(c4ccccc4)CC32)C(=O)N1Cc1ccccc1 (some centres undefined) | -23 | 23µM* | 21µM* | -14 | -3 | 7%
CN1C(=O)N(C)C(=O)C2(Cc3c(nc4ccccn4c3=O)N3CCC(Cc4ccccc4)CC32)C1=O (centres undefined) | / | / | / | / | / | 3%
Fc1ccccc1CCNCc1ccccc1 | -11 | -24% | 3% | 8 | 9 | -3%
Cc1ccc(C(=O)Nc2nc3ccccc3n2CCN2CCCC2)cc1 | -14 | 13µM* | 15µM* | -16 | -13 | 11%
CCOC(=O)[C@]12Cc3ccccc3[C@H]1N(C)C(=O)c1cc(OC)ccc12 | -116* | 15µM* | 23µM* | 7 | 6 | /
Cc1ccc2c(c1)C1CN(C)CCC1N2C(=O)c1ccccc1NS(=O)(=O)c1cccc(C(F)(F)F)c1 (centres undefined) | -5 | 13µM* | ? | 2 | -1 | 5%
COc1ccc(N2C(=O)NC(=O)/C(=C\c3cn(C)c4ccccc34)C2=O)cc1 | 25 | -26% | 1% | -13 | / | /
O=S(=O)(c1cccc2ccccc12)N1Cc2ccccc2-n2nncc2C1 | 8 | 12µM* | 23µM* | -2 | -12 | /
CCOC(=O)c1ccc(NC(=O)CSc2ccc(-c3cccnc3)nn2)cc1 | -8 | ? | ? | -2 | -21 | 5%
CC1=NCCc2c1[nH]c1cc(O)ccc21 | 6 | 27µM*! | ? | -10 | -11 | 23%[56.1 µM]
COC(=O)C1=C(c2ccc(S(C)(=O)=O)cc2)C[C@@H]2CC[C@H]1N2C(=O)N1CCCC1 | -17 | 4% | -16% | 7 | 1 | /
